Experimental findings from paper PMC7862700, “An all-to-all approach to the identification of sequence-specific readers for epigenetic DNA modifications on cytosine” are described below.

Common to all, as to assay: DAPPL (digital affinity profiling via proximity ligation, sequencing); 10 mM Tris-HCl pH 7.5, 50 mM NaCl, 1 mM DTT, 4% glycerol, room temperature, 30 min; GST-TFs on glutathione beads, 16-mer random dsDNA library, 0.1% formaldehyde crosslink after washing; high values mean tight binding
Common to all, as to conditions: protein: recombinant; tags: N-terminal GST; dsDNA, one strand shown

Test [1] concerns the target T1, ELK1 (Homo sapiens, UniProt P19419 1-428).
T1 sequence: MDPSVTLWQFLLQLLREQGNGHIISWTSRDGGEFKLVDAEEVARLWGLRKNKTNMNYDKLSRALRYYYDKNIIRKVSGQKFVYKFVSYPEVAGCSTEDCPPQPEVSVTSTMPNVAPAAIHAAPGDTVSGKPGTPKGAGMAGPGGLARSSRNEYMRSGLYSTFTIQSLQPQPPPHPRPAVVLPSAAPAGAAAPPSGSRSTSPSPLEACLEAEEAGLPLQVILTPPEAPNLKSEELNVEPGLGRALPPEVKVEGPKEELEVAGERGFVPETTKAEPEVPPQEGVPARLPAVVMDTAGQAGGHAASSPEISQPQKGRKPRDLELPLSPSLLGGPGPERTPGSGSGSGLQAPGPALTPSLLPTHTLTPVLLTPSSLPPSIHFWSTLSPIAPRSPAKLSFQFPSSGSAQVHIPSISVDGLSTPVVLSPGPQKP
A digest of the protocol:
(§1)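 The binding signal reported is, for every hexamer, its read frequency for a factor over its read frequency for the tag-only sample. Reads came from pools of yeast-expressed, GST-fused human transcription factors on glutathione beads, barcoded with DNA and mixed with that sample, which were incubated with 200 nmole of a random double-stranded 16-mer DNA library in Tris/NaCl/DTT/glycerol buffer at room temperature for 30 min. After washing, the pools were crosslinked with 0.1% formaldehyde, proximity-ligated with BsaI/T4 ligase for 1 h at 37 °C, PCR-amplified and sequenced on an Illumina NextSeq500.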

Test [2] deals with T2, GABPA (Homo sapiens, UniProt Q06546 1-454).
T2 sequence: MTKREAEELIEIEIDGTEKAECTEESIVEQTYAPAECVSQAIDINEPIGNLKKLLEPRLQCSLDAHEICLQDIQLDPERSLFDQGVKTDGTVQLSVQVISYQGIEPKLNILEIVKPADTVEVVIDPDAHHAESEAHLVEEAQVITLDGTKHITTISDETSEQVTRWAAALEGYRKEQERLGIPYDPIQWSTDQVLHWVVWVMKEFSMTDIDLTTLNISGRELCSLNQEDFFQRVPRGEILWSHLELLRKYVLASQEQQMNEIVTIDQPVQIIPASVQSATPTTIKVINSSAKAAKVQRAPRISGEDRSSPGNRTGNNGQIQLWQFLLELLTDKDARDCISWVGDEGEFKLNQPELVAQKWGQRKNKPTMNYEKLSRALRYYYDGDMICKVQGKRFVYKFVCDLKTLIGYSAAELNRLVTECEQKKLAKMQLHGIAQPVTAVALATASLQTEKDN
In a few lines: as §1

Test [3] concerns the target T3, ERG (Homo sapiens, UniProt P11308 1-479).
T3 sequence: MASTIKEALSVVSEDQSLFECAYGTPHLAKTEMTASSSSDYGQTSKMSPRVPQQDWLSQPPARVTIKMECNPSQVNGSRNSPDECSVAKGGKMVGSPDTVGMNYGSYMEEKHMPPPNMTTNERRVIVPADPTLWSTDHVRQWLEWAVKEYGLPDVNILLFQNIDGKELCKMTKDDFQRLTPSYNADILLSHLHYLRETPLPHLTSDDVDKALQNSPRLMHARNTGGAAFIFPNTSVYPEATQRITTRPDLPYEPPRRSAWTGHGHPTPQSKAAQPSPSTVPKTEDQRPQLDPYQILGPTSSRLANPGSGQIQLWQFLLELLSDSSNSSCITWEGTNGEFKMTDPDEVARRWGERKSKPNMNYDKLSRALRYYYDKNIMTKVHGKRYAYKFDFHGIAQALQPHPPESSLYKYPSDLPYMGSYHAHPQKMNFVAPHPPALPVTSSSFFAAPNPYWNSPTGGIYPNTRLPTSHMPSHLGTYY
In a few lines:
as §1

Test [4] deals with ELF1 (Homo sapiens, UniProt P32519 1-619). A digest of the protocol:
as §1

In test [5] the target is SPIB (Homo sapiens, UniProt Q01892 1-262). A digest of the protocol: as §1
The target in test [6] is T4, FEV (Homo sapiens, UniProt Q99581 1-238).
T4 sequence: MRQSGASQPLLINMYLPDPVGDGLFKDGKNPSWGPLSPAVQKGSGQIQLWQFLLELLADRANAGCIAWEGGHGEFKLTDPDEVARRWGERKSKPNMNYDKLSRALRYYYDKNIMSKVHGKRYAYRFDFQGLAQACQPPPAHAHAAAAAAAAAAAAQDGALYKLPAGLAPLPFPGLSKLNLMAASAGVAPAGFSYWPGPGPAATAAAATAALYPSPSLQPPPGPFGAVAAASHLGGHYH
A digest of the protocol: as §1

Test [7] has as its target ETV5 (Homo sapiens, UniProt P41161 1-510). A digest of the protocol: as §1
The target of test [8] is ELF4 (Homo sapiens, UniProt Q99607 1-663). In a few lines: as §1
The target of test [9] is T5, ELF3 (Homo sapiens, UniProt P78545 1-371).
T5 sequence: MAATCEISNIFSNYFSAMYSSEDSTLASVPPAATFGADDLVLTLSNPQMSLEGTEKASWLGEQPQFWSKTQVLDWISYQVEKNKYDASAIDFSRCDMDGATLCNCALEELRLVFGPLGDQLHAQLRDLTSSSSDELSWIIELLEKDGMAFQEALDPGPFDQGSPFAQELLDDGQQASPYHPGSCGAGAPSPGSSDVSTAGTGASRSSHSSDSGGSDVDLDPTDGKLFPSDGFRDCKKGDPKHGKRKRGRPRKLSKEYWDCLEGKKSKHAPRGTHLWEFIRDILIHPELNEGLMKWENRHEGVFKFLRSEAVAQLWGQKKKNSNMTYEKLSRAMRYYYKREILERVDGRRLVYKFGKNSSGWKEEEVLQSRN
In a few lines: as §1

Test [10] deals with ETV1 (Homo sapiens, UniProt P50549 1-477). A digest of the protocol:
as §1

Test [11] deals with T6, ETV3L (Homo sapiens, UniProt Q6ZN32 1-361).
T6 sequence: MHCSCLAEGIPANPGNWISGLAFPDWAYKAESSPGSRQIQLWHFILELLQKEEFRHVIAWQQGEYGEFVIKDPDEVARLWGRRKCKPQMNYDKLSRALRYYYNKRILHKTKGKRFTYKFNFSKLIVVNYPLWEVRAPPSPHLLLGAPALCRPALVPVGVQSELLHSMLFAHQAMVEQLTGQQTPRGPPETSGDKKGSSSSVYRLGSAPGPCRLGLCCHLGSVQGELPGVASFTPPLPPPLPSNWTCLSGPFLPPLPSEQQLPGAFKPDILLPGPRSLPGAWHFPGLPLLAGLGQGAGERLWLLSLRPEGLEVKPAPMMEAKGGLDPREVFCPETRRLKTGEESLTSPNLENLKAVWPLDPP
A digest of the protocol:
as §1

In test [12] the target is T7, ETS2 (Homo sapiens, UniProt P15036 1-469).
T7 sequence: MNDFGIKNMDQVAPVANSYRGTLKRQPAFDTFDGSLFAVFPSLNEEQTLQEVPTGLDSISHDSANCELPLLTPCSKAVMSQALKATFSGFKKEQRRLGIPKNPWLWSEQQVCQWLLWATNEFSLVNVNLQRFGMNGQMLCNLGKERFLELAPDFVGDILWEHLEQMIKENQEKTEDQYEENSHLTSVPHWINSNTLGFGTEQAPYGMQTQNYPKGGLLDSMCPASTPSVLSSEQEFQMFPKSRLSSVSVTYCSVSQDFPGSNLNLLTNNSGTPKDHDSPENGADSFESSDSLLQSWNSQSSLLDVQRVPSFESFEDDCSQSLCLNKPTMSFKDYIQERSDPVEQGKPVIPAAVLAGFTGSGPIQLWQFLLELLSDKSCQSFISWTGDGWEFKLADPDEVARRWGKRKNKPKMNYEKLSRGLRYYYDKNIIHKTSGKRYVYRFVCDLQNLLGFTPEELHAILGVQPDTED
A digest of the protocol: as §1

Test [13] concerns the target T8, SPDEF (Homo sapiens, UniProt O95238 1-335).
T8 sequence: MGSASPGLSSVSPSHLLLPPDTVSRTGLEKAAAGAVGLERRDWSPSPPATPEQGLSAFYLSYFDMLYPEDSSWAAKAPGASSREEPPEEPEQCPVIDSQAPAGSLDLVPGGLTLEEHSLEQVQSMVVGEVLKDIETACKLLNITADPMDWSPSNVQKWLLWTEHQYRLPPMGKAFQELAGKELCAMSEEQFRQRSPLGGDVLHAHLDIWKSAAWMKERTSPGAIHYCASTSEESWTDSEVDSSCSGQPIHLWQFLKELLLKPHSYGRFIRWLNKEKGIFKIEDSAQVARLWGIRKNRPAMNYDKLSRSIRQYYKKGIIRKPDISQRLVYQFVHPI
A digest of the protocol:
as §1

In test [14] the target is T9, ETV7 (Homo sapiens, UniProt Q9Y603 1-341).
T9 sequence: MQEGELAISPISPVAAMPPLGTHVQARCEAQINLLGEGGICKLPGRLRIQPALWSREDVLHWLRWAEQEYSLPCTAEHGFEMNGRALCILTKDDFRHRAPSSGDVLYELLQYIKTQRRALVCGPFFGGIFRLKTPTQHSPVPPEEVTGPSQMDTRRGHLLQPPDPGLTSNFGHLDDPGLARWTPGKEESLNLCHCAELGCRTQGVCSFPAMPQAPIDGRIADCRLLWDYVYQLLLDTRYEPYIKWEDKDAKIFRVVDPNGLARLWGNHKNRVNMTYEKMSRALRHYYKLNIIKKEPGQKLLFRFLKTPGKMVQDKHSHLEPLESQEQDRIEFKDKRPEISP
In a few lines: as §1

Test [15] concerns the target T10, ETV3 (Homo sapiens, UniProt P41162-2 1-143).
T10 sequence: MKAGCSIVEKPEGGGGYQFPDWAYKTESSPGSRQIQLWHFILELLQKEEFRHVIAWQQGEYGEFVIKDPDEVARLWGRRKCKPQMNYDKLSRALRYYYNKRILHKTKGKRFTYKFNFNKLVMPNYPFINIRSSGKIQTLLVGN
A digest of the protocol:
as §1

In test [16] the target is ETV6 (Homo sapiens, UniProt P41212 1-452). In a few lines: as §1
Sequence of ETV6 (P41212 whole entry): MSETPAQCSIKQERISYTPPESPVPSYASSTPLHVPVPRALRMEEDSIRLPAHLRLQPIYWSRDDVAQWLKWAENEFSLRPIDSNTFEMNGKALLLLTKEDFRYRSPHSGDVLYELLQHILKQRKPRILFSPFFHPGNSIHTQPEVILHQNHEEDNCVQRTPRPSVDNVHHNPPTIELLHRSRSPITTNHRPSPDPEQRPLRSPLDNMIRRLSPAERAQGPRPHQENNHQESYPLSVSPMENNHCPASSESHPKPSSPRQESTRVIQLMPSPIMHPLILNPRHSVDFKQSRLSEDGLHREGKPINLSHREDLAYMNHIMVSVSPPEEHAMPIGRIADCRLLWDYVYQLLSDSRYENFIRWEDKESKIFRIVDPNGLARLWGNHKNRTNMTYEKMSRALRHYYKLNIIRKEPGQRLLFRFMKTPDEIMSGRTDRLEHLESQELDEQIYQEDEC

Sequence of ETV5 (P41161 whole entry): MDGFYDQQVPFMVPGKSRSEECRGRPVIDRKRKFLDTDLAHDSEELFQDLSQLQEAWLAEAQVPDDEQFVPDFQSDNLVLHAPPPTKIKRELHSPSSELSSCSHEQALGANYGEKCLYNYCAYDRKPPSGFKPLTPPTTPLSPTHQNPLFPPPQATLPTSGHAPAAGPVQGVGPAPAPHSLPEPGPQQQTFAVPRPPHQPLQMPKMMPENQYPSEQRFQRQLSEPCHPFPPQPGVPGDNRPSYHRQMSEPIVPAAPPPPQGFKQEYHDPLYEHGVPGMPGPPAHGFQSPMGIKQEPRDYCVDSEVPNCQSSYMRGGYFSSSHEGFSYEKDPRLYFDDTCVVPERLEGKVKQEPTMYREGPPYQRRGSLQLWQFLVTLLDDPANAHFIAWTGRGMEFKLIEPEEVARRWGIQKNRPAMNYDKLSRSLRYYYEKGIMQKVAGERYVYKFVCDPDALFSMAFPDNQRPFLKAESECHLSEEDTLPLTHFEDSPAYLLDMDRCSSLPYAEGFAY
Sequence of ELF4 (Q99607 whole entry): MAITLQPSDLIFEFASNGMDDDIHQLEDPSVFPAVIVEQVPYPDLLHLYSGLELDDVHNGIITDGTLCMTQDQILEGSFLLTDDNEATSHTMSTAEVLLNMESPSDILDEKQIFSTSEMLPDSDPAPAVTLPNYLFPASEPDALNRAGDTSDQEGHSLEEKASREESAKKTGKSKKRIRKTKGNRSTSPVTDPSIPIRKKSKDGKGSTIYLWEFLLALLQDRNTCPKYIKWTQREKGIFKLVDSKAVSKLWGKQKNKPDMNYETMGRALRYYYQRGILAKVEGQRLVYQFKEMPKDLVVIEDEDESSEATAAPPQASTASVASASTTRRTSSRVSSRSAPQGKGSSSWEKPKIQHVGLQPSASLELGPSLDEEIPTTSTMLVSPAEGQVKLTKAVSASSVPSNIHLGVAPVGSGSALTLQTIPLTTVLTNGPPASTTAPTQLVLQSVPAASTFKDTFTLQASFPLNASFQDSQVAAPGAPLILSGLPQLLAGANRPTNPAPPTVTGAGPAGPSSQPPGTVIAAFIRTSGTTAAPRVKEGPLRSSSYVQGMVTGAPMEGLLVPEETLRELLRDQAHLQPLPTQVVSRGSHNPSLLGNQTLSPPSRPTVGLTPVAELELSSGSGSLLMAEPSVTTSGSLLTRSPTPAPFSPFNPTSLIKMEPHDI
Sequence of ELF1 (P32519 whole entry): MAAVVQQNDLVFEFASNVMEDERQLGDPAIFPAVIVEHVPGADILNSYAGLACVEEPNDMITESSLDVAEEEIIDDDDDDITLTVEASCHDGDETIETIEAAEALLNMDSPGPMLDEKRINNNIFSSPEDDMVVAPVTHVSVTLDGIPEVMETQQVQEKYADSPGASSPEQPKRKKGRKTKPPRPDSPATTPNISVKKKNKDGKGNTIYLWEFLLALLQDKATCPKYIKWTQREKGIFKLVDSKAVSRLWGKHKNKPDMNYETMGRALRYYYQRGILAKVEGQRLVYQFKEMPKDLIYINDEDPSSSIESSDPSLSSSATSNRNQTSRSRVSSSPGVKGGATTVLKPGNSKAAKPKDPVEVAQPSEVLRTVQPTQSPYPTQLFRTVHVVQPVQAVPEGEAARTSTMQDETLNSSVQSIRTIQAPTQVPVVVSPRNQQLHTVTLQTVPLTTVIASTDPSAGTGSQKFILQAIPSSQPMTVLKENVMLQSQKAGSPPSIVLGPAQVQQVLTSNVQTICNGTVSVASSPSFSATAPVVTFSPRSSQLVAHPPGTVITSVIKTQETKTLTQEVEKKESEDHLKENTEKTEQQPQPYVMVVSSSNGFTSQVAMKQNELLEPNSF
Sequence of ETV1 (P50549 whole entry): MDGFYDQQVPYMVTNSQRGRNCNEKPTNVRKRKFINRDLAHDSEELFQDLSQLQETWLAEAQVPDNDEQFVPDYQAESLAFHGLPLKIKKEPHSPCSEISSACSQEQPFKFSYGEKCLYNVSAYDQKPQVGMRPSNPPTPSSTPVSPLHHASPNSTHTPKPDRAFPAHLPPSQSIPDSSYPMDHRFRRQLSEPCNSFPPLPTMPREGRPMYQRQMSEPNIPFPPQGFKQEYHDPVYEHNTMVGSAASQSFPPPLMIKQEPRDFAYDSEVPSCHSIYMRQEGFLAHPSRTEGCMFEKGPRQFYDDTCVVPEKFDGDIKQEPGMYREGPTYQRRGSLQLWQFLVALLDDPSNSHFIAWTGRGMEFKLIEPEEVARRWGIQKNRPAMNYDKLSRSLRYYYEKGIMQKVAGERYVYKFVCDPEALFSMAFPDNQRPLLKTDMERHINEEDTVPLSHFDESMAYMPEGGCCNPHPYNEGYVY
Sequence of SPIB (Q01892 whole entry): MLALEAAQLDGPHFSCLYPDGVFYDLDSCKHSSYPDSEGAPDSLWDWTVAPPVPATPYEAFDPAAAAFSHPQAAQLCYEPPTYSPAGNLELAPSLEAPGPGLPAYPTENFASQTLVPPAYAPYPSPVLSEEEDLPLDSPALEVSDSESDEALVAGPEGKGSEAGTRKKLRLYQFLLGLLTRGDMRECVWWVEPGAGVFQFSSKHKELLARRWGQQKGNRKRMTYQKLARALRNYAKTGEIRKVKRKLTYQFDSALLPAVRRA

On to GTTACC, for which the binding signal is 1.16 fold enrichment (6-mer frequency, TF over GST control) in test [1]; 1.05 fold enrichment (6-mer frequency, TF over GST control) in [2]; 1.04 fold enrichment (6-mer frequency, TF over GST control) in test [3]; 1.04 fold enrichment (6-mer frequency, TF over GST control) in [4]; 1.14 fold enrichment (6-mer frequency, TF over GST control) in [5]; 1.07 fold enrichment (6-mer frequency, TF over GST control) in [6]. Further, the binding signal was 1.06 fold enrichment (6-mer frequency, TF over GST control) in test [7]; 1.07 fold enrichment (6-mer frequency, TF over GST control) in [8]; 1.06 fold enrichment (6-mer frequency, TF over GST control) in test [9]; 1.08 fold enrichment (6-mer frequency, TF over GST control) in test [10]; 1.04 fold enrichment (6-mer frequency, TF over GST control) in test [11]; 1.09 fold enrichment (6-mer frequency, TF over GST control) in [12]. Besides, the binding signal was 1.03 fold enrichment (6-mer frequency, TF over GST control) in [13]; 1.02 fold enrichment (6-mer frequency, TF over GST control) in test [14]; 1.03 fold enrichment (6-mer frequency, TF over GST control) in test [15]; 1.03 fold enrichment (6-mer frequency, TF over GST control) in test [16].
